An excerpt weighted towards active compounds, which were near 1.5% of everything screened.
TLR4 MyD88 comp: blocks binding of human TLR4 to MyD88. O00206+Q99836. HeLa CL3-4 TLR4/MyD88 BLA complementation, FRET ratio. inhibition, % at 8.4 µM. actives 0.18% (n = 200,000). AID 861; in the data active means inhibition above about 25%
Beta2AR agonist: activates human beta-2 adrenergic receptor causing internalization. actives 0.43% (n = 340,000). AID 504454. response, % (concentration not given with the values). Am2.2-beta2AR cells, FAP receptor internalization, flow cytometry;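 active means response above a set limit, near 3 SD of response in nonfluorescent compounds, cut at about 42% in these data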
ABHD5 PLIN5 PPI: ABHD5-PLIN5 protein interaction inhibition. inhibition, % at 4 µM. Split G. princeps luciferase complementation, luminescence, 4 h. actives 0.78% (n = 360,000);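 active means inhibition above the mean inhibition across every tested compound plus 3 SD, cut at about 22% in these data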
TLR9-MyD88 inh: TLR9-MyD88 interaction inhibition. Q9NR96+Q99836. CHO BLA complementation TLR9-MyD88, CCF4 FRET ratio. inhibition, % at 4.98 µM. actives 0.21% (n = 340,000);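 active means inhibition above the mean over all tested compounds plus 3 SD, cut at about 21% in these data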
NTR1 ag: agonists of human neurotensin receptor NTR1 | actives 0.17% (n = 330,000) | NTR1-U2OS beta-arrestin-GFP spot imaging, agonist mode | activation, % at 20 µM | P30989;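 active means activation at or above 40% of the spot to cytoplasm intensity ratio, with at least 20 cells analyzed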
NOD2 RIPK2 PPI: inhibitors of human NOD2-RIPK2 interaction; O43353; CHO BLA complementation NOD2-RIPK2, CCF4 ratio; inhibition, % at 4.98 µM; actives 0.38% (n = 360,000); in the data active means inhibition above about 21%
Target sequence (O43353 whole entry, looked up): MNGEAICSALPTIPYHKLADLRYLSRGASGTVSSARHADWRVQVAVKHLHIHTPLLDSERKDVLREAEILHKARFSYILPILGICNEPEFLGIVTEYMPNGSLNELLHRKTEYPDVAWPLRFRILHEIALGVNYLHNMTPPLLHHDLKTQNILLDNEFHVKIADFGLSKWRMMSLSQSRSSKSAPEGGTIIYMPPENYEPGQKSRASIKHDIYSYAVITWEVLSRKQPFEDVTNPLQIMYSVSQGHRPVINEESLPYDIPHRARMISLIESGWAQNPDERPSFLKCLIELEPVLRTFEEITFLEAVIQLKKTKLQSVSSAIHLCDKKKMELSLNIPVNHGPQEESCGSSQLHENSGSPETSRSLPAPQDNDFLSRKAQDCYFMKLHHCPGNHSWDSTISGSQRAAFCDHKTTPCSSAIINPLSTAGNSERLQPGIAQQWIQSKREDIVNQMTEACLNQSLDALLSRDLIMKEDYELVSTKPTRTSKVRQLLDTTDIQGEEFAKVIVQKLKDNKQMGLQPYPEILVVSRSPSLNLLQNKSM
Beta2AR ag CP1: activates human beta-2 adrenergic receptor | actives 25% (n = 1,100) | percent response (surface receptor), % at 10 µM | Am2.2-beta2AR cells, FAP surface receptor, flow cytometry; active compounds read low | AID 540358 | shares compounds with Beta2AR agonist;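 active means surface receptor percent response at or below 58%, roughly 3 SD from nonfluorescent compounds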
FAP fluor counter: flagged in Am2.2 fluorescence counterscreen for beta-2AR agonists; 1,100 tested, under 10 active; Am2.2 cells, FAP fluorogen flow cytometry; active compounds read low; calls only at 10 µM; shares compounds with Beta2AR agonist;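 active means percent response below a set limit in fluorescence channel 1 and below 50% in channel 8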
Hits are given with their value; 0 = inactive; - = no result shown.

SMILES	TLR4 MyD88 comp	Beta2AR agonist	ABHD5 PLIN5 PPI	TLR9-MyD88 inh	NTR1 ag	NOD2 RIPK2 PPI	Beta2AR ag CP1	FAP fluor counter
COc1ccc(NC(=O)Cn2nnc(-c3ccccc3NC(=O)C3CC3)n2)cc1	0	0	0	0	0	0	0	0
O=C1C2CCCCN2C(=O)N1CCCCN1CCN(c2cccc(C(F)(F)F)c2)CC1 (centres undefined)	-	59	0	0	-	0	0	0
Cn1c(=O)n(C)c2cc([N+](=O)[O-])c(N3CCN(S(=O)(=O)c4ccc(C(C)(C)C)cc4)CC3)cc21	0	48	0	0	0	0	0	0
CC1(C(=O)NCc2ccccc2)CSCC(=O)N1Cc1cccs1 (centres undefined)	-	-	0	-	-	0	-	-
COc1ccc(CNCCC(c2ccccc2)c2ccc(OC(C)C)cc2)cc1OC (centres undefined)	-	0	0	0	0	0	-	-
Cc1ccc(-c2nc3sc4c(c3c(=O)n2N)CC(C)(C)OC4)cc1	0	0	0	0	0	0	-	-
CCn1c2ccccc2c2cc(Nc3cc(C)nc4ncnn34)ccc21	0	42	0	0	0	0	0	0
CCCOc1ccc(F)cc1-c1cc(C(=O)Nc2ccc(C)c(NS(C)(=O)=O)c2)[nH]n1	-	-	0	-	-	0	-	-
CCOc1ccc(NC(=O)Cn2nnc(-c3ccccc3NC(=O)C3CC3)n2)cc1	0	0	0	0	0	0	0	0
CCOc1ccccc1N=NC1C(=O)N(C(N)=S)N=C1C (centres undefined)	-	0	0	0	0	0	0	0
Cc1ccc2c(CC(=O)N3CCN(S(=O)(=O)c4ccccc4)CC3)coc2c1	-	0	0	0	0	0	-	-
COc1cccc(OCc2nnc(-c3cccs3)o2)c1	0	50	0	0	0	0	58	0
OC(CNC1Cc2ccccc2C1)c1ccccc1 (centres undefined)	-	0	0	0	0	0	0	0
COc1cccc(CN2CCN(C(=O)[C@H]3O[C@@H](n4cnc5c(N)ncnc54)[C@H](O)[C@@H]3O)CC2=O)c1	-	-	0	-	-	0	-	-
O=C(O)c1ccc(N2CCCCCC2)c(N2C(=O)c3ccccc3C2=O)c1	0	0	0	0	0	0	-	-
NC(=O)CC(NC(=O)c1ccccc1)c1ccc(N2CCN(c3ccccn3)CC2)c([N+](=O)[O-])c1 (centres undefined)	-	0	0	0	0	0	0	0
Oc1ccccc1/C=N/Nc1nc2ccccc2o1	-	0	0	0	0	0	0	0
N#Cc1ccc(C(=O)Nc2cc(S(=O)(=O)Nc3ccc(Cl)cc3)ccc2N2CCCCC2)cc1	0	44	0	0	0	0	0	0
CCOC1=C2[C@H](c3ccccc3)N(S(=O)(=O)c3ccccc3)C[C@H]2n2c(=O)n(-c3ccccc3)c(=O)n2C1	-	-	0	-	-	0	-	-
CN(C)CCNC(=O)c1cccc(-c2cc(NC=O)c3ncc(-c4cccc(C(F)(F)F)c4)n3c2)c1	-	-	0	-	-	0	-	-
Cn1c(SCC(=O)NCC2CCCO2)ncc(C(=O)Nc2ccc(F)cc2)c1=O (centres undefined)	-	46	0	0	0	0	0	0
CC(C)(C)NC(=S)NNC(=O)c1cccc(Br)c1	0	0	0	0	0	0	0	0
CC(=O)c1cccc(S(=O)(=O)N2CCCC(c3nc(-c4ccc(C)o4)no3)C2)c1 (centres undefined)	0	54	0	0	0	0	0	0
O=C(O)CCCCCCCCCCP(=O)(c1ccccc1)c1ccccc1	-	0	0	0	0	0	-	-
Cn1c(SCC(=O)NCC2CCCO2)ncc(C(=O)Nc2ccc(Cl)cc2)c1=O (centres undefined)	-	75	0	0	0	0	0	0
SMILES	TLR4 MyD88 comp	Beta2AR agonist	ABHD5 PLIN5 PPI	TLR9-MyD88 inh	NTR1 ag	NOD2 RIPK2 PPI	Beta2AR ag CP1	FAP fluor counter
O=[N+]([O-])c1cc(S(=O)(=O)N2CCCCCC2)ccc1Cl	0	48	0	0	0	0	0	0
CN(C)c1ccc(/C=C2\c3ccccc3C(=O)N2c2ccccc2)cn1	-	-	0	0	-	0	-	-
CCOc1cc(CNCC(O)c2ccccc2)cc(Cl)c1OC (centres undefined)	0	0	0	0	0	0	0	0
CC1C/C(=N\NC(N)=S)c2cc(Cl)ccc2S1 (centres undefined)	-	0	0	-	0	0	0	0
O=C1Nc2ccccc2-n2nnnc2C1N1CCc2ccccc2C1 (centres undefined)	-	-	0	-	-	0	-	-
COc1ccc(CNCCC(c2ccc(OC)cc2)c2ccccc2OC)cc1 (centres undefined)	-	0	0	0	0	0	0	0
O=C(COc1ccc(S(=O)(=O)N2CCCC2)cc1Cl)Nc1ccc2c(c1)OCO2	0	0	0	0	0	0	0	0
CCCCOCCCNC(=O)C[C@@H]1C[C@@]2(C(=O)OC)CCCCC=C2N(Cc2ccc3c(c2)OCO3)C1=O	-	-	0	-	-	0	-	-
CCC1(C)NC(=O)N(CC(=O)N2CCC(Cc3ccccc3)CC2)C1=O (centres undefined)	-	0	0	0	0	0	-	-
COc1ccc(NC(=O)c2cc(-c3cccnc3)nc3ccc(C)cc23)cc1OC	0	0	0	0	-	0	-	-
Cn1nc(-c2ccc(C(=O)NCCO)cc2)c2ccccc2c1=O	-	0	0	0	0	0	0	0
COC(=O)C[C@@H]1CC[C@H](NC(=O)Nc2cccc(F)c2)[C@@H](CO)O1	-	-	0	-	-	0	-	-
O=C(Cn1cc2c(n1)CCCC2)NCc1ccccn1	0	99.7	0	0	0	0	0	0
Cc1nc(NC(=O)CSc2nnc(-c3ccccc3)c(-c3ccccc3)n2)c(Cl)cc1Cl	0	47.6	0	0	0	0	0	0
O=C(NCCc1ccccc1)C1Cc2c(-c3ccccc3)ccnc2O1 (centres undefined)	-	-	0	-	-	0	-	-
CC(c1ccccc1)N1C(=O)/C(=C/c2ccncc2)SC1=S (centres undefined)	-	0	0	0	0	0	-	-
O=C(NCc1ccc(C(F)(F)F)cc1)c1ccc(-c2cccnc2)c2ccoc12	-	-	0	-	-	0	-	-
CCC(=O)N1C(Cc2ccccc2)COC1(C)C (centres undefined)	0	0	0	0	0	0	0	0
O=C(OCc1c(F)cccc1Cl)c1cnc2ccccc2n1	-	46.1	0	0	0	0	0	0
COc1ccc(NC(=O)c2cc(-c3ccncc3)nc3ccc(Br)cc23)cc1OC	-	97.0	0	0	0	0	0	0
COc1ccc(C(CCNCc2ccc(N(C)C)cc2)c2ccccc2OC)cc1 (centres undefined)	-	0	0	0	0	0	0	0
Cc1ccc(S(=O)(=O)N[C@H](CNCc2ccccc2)C(C)C)cc1	-	-	0	-	-	0	-	-

Screens deposited in PubChem by several laboratories.
